# Bioassay records deposited in PubChem BioAssay by National Center for Advancing Translational Sciences (NCATS).
# Most compounds without a hit are left out; they make up all but 11% or so of the library.
# Luciferase inh: inhibitors of firefly (Photinus pyralis) luciferase; P08659; purified P. pyralis luciferase, luminescence, biochemical; Potency, µM (top dose mostly 115 µM), actives largely listed as inhibitors; hit rate 2.5% among 76,000; AID 1347043; also: nearly all actives have a fitted effect of over 65% in size
# Target sequence (P08659 whole entry, looked up): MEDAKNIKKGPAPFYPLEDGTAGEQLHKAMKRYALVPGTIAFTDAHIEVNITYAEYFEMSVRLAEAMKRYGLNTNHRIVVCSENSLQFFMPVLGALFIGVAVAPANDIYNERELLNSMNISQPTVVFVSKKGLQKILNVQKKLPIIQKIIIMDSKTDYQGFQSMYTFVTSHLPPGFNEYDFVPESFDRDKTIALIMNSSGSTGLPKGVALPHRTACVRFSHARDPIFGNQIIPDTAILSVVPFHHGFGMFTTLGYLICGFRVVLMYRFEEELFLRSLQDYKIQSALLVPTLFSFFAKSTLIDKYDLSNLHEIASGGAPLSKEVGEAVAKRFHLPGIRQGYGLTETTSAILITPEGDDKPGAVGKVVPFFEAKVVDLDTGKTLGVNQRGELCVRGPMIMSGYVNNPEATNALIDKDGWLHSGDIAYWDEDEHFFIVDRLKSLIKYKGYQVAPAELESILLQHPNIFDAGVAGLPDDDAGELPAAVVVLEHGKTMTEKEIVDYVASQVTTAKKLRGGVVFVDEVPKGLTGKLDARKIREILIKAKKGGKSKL
#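 Purified 10nM P. pyralis luciferase with 10uM D-luciferin and 10uM ATP in 50mM Tris acetate pH 7.5, 10mM Mg acetate, 0.01% Tween-20, 0.05% BSA. qHTS titration; luminescence read by CCD imager.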
# hNpr1 antagonist: antagonists of human natriuretic peptide receptor Npr1 | P16066 | HEK293 hNpr1 GloSensor cGMP, ANP-stimulated luminescence | Potency, µM (series often up to 46.3 µM), hits mostly inhibitors | hit rate 1.6% among 76,000 | AID 1347048; calls by dose curve; also: nearly all actives have a fitted effect of over 60% in size
#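 Compound pre-incubated 30 min at room temperature on GloSensor-loaded HEK293 cells stably carrying hNpr1 and the pGS-40F cGMP biosensor. Stimulation uses hNppA at 0.1 nM final; luminescence is taken at baseline and 20 min post-agonist.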
# 3T3 cytotox: cytotoxic compounds in NIH 3T3 cells; AID 1345082; NIH 3T3 viability, CellTiter-Glo ATP luminescence, 48-72 h; hit rate 4.3% among 94,000; Potency, µM (highest dose often 96.7 µM), hits mostly inhibitors; also: nearly all actives have a fitted effect of over 55% in size
#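 Cells were seeded at 400 per well, treated with pin-transferred compound, and kept 48 or 72 hr at 37 °C before CellTiter-Glo addition and luminescence imaging of cellular ATP.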
# HEK cytotox: cytotoxic compounds in HEK 293 cells. HEK 293 viability, ATP luminescence (CellTiter-Glo), 48-72 h. Potency, µM (titrated, usually from 115 µM), hits mostly inhibitors. hit rate 6.6% among 94,000. AID 1345083; also: nearly all actives have a fitted effect of over 60% in size
#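 qHTS cytotoxicity; HEK 293, 250 cells/well; compound pinned; 48 or 72 hr, 37 degree Celsius, 5% CO2, 95% humidity; CellTiter-Glo, 10 min RT; luminescence (ATP).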
# Hits are given with their value; i = inactive; ? = inconclusive; nt = no result shown. Unless noted, calls follow the shape of the dose curve; as a rule, active = well fitted curve in the direction sought with a large enough effect; inconclusive = small, poorly fitted or top-dose-only effect, or another doubt; inactive = no such curve, though single readings can be large; an effect the other way counts as inactive or inconclusive.
SMILES,Luciferase inh,hNpr1 antagonist,3T3 cytotox,HEK cytotox
CNC(=O)c1cc(C2CC2)nc2onc(C3CCN([S+](=O)([O-])c4c(C)noc4C)C3)c12 (centres undefined),nt,nt,i,i
Cc1ccc(S(=O)(=O)N2CCC(OC3CCN(Cc4ccccc4)CC3)CC2)c(C)c1,i,i,32µM,?
C#CCN(C)C[C@@H]1C=C(C)[C@H](Cc2nnc(-c3ccccc3F)o2)C[C@H]1C(C)C,i,?,79µM,79µM
COc1ccccc1-n1c(=O)c(C(=O)N2CCN(C(=O)c3ccccc3Cl)CC2)nc2cccnc21,nt,nt,i,i
O=C(Nc1ccccc1)N1CCn2c(nnc2C2CC2)C1,nt,nt,i,i
N#Cc1cccc(-c2c(C(=O)NCc3ccc(Cl)cc3)nc3sccn23)c1,nt,nt,35µM,?
Cn1cc(-c2ccccc2)c2nc(COc3ccc(Cl)cc3)cn2c1=O,i,i,50µM,?
COc1cc2cc(CN3CCC[C@H]3CO)c(-c3cccc(Cl)c3)nc2cc1OC,?,i,?,?
COCC(=O)N1CC(C(=O)NCc2cccc(F)c2)CC(c2ccc(F)c(C)c2)C1 (centres undefined),i,i,i,?
Cc1cnc(C2CC2)n1CCNS(=O)(=O)c1ccccc1Cl,i,i,i,i
CCn1cc(CN2CCCC(c3nc(C(C)C)no3)CCNC(=O)CC2)cn1 (centres undefined),i,i,i,i
O=C(CNC(=O)c1ccc(-c2cccc(C(F)(F)F)c2)cc1)NCCCc1ccccc1,nt,nt,i,i
c1ccc(-c2nc3c(c(NCC4OCCc5ccccc54)n2)CCNCC3)nc1 (centres undefined),i,i,79µM,?
N#Cc1ccc(C(=O)Nc2ccc([C@@H](O)[C@H]3COCC(=O)N3)cc2)cc1,i,i,i,i
O=C1Nc2ccc(-c3ccccc3)cc2C(=O)N2CCN(C(=O)c3ccccc3)C[C@H]12,i,i,?,89.1µM
O=C(Cc1ccc(F)cc1)N1CCC2(CC1)CC(=O)N(c1ccccc1)c1ccccc1O2,i,i,40µM,40µM
COc1cccc(-c2cc(-c3nc(C4CC(=O)N(C5CCCCC5)C4)no3)[nH]n2)c1 (centres undefined),i,?,?,?
CC(C)C(=O)NC1CCCN(c2ccc3nnc(-c4ccccc4)n3n2)C1 (centres undefined),nt,nt,i,i
O=C1COc2ccc(-c3cccnc3)nc2CN1Cc1ccc(C(F)(F)F)cc1,i,i,?,?
CN(Cc1ccc(-c2ccccc2)cc1)Cc1ccsc1,i,i,i,i
CC(C)CN1C(=O)COC[C@@H]1[C@H](O)c1ccc(NC(=O)c2cccnc2)cc1,i,i,i,i
O=C(NCC1CC1)c1nc2c(o1)CCN(Cc1cccs1)CC2,70.8µM,i,i,?
CC(C)C1CN(C(=O)c2n[nH]c3c2CCC3)CCC(=O)N1CC1CC1 (centres undefined),i,i,i,i
COc1ccccc1-c1cccc(CN2CCCC(C(=O)NCc3ccccc3)C2)c1 (centres undefined),nt,nt,?,11µM
CC(=O)Nc1ccc(C(=O)N2Cc3ccccc3OC3(CCN(C(C)=O)CC3)C2)cc1,nt,nt,i,i
SMILES,Luciferase inh,hNpr1 antagonist,3T3 cytotox,HEK cytotox
C#CCN(C)C(=O)[C@@H](C)C1CC[C@@]2(C)Cc3sc(NCCCC)nc3[C@@H](C)[C@@H]2[C@H]1O (some centres undefined),18µM,i,?,?
Fc1ccc(CN2CCC3(CC(Cc4ccccc4)=NO3)C2)cc1 (centres undefined),i,i,?,?
O=S(=O)(c1ccc(F)cc1)N1CCOC[C@H](Oc2ccc(C(F)(F)F)cn2)C1,i,?,?,?
COCCOC1CCOC2(CCN(C(=O)c3sccc3C)CC2)C1 (centres undefined),i,i,i,i
O=C(CC1CCCCC1)N1CCCC(c2noc(COc3ccccc3)n2)C1 (centres undefined),i,?,39.8µM,?
COc1ccc(-c2noc([C@@H]3Cc4nc[nH]c4CN3Cc3ccc(C)cc3)n2)cc1,63µM,i,?,89µM
Cc1cc(C)cc(-c2ccc(CN3CC4CCC(C3)N4c3ccc(C(F)(F)F)cc3)cc2)c1,nt,nt,i,i
Cc1noc(C)c1-c1cc2c(cc(-c3ccccc3)n2C)c(-c2ccnn2C)n1,i,i,?,35µM
CN1C[C@@H](NS(=O)(=O)c2ccc(Cl)cc2)C[C@H]1c1nc(-c2ccc(F)cc2)no1,40µM,i,?,?
CS(=O)(=O)c1ccc(CN2C[C@H](O)C[C@H]2c2nc(-c3ccc(F)cc3)no2)cc1,45µM,i,i,i
COc1ccc(Cl)cc1-c1ccc2c(c1)C(=O)N1CCN(C(=O)c3ccccc3)C[C@@H]1C(=O)N2,i,i,?,28.2µM
COc1cccc(CN2CCCN(S(=O)(=O)c3ccccc3)CCC(=O)NCC2)c1OC,i,i,?,i
O=c1cc(-c2cccnc2)oc2c(NCCc3ccccn3)nccc12,?,i,35µM,?
COc1ccc(-c2nc(C)nc3c2CN([S+](=O)([O-])c2ccccc2)CC3)cc1,nt,nt,35µM,i
CNC(=O)CCn1ncc2cc(OCc3ccccc3-c3cc(F)cc(OC)c3)ccc21,i,i,?,71µM
COC1CN(c2cccc(F)c2)C12CCN(C(=O)NC(C)(C)C)CC2 (centres undefined),i,i,i,?
COc1cccc(CNC(=O)c2ccc3nnc(-c4cccc(C(F)(F)F)c4)n3c2)c1,nt,nt,?,44.7µM
CNC(=O)c1nc2cccnc2n(Cc2ccccc2)c1=O,nt,nt,i,i
COc1cccc(OCc2nnc(C(=O)N3CCC[C@@H]3c3nc4ccccc4[nH]3)n2-c2ccccc2)c1OC,i,i,?,i
Cn1cc(CN2CCOC[C@H]2c2ncc(-c3ccc(S(C)(=O)=O)cc3)[nH]2)c2ccccc21,i,i,35µM,20µM
COc1cccc(CN2Cc3cc(NC(=O)c4cccc(OC)c4)ccc3OCC2=O)c1,?,i,?,25.1µM
O=C(C1CCCN1C(=O)c1cccc(Cl)c1)N1CCCC(c2nc3ncccc3[nH]2)C1 (centres undefined),nt,nt,i,i
COc1ccc(-c2nc(C)nc3c2CN(C(=O)c2ccccc2C)CC3)cc1,nt,nt,?,i
O=C(Cc1ccc(F)cc1)N1CCCN(CCc2ccccc2)c2ccccc21,nt,nt,35.5µM,?
Cc1noc(C)c1-c1cc2c(cc(C)n2C)c(-c2ccnn2C)n1,i,i,?,?
SMILES,Luciferase inh,hNpr1 antagonist,3T3 cytotox,HEK cytotox
CCOCCNC(=O)CNC(=O)c1cccc(-c2ccsc2)c1,nt,nt,i,i
CC1Oc2ccc(NS(=O)(=O)c3ccc(Cl)cc3)cc2CN(Cc2ccccc2F)C1=O (centres undefined),i,?,35.5µM,?
COc1ccc(-c2noc([C@@H]3C[C@@H](O)CN3Cc3ccc(C)cc3)n2)cc1,?,i,i,?
COc1cccc(CCC2CCCN(C(=O)c3ccoc3C)C2)c1 (centres undefined),i,i,?,32µM
COc1cc(C)c(-c2nc(CN3CCCC(CN)C3)c(C)o2)cc1C (centres undefined),i,i,25µM,32µM
O=c1n(-c2ccncc2)nc2n1CCN(Cc1ccc(F)cc1)C2,i,?,?,?
